High-throughput results as filed in PubChem.
The list is not random: actives were taken first. Their share in the collection is about 1.9%.
MCL1 BIM primary – disrupts human MCL1 binding to BIM-BH3 peptide; GST-MCL1 / FITC-Bim-BH3 fluorescence polarization; inhibition, % at 10.9 µM; actives 0.68% (n = 320,000); AID 2057;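 active = inhibition above the mean inhibition of all tested compounds plus 3 SD, set per campaign, cut at about 40% in these data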;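 note: 0% = DMSO wells and 100% = unlabeled Bim-BH3 peptide control; higher means more loss of mP so more displacement of Bim peptide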
GLD-1 TGE inh – GLD-1-TGE RNA interaction inhibition (C. elegans); Q17339; purified GLD-1 + fluorescein TGE RNA, fluorescence polarization; inhibition, % at 5.96 µM; actives 0.44% (n = 320,000);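 active = percent inhibition above a per-plate cutoff, the plate mean of test compounds plus 3 SD, cut at about 30% in these data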;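 note: 0% = DMSO wells with GLD-1 and probe and 100% = wells lacking GLD-1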
MEX-5 binding – C. elegans MEX-5 TCR-2 RNA binding activity; actives 0.38% (n = 300,000); AID 1832; activity score (negative = inhibition of binding), % at 10 µM; MEX-5/FITC-TCR2 RNA binding, fluorescence polarization; hits give low values;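 active = inhibition past about -25% in most replicates, and total fluorescence under double the plate's negative control median, limit read from the data; inconclusive = replicates evenly split on the limit, or fluorescence at least double controls; inactive = too little inhibition in most replicates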;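 note: 0% = DMSO and -100% = 5 µM competing unlabeled TCR2 RNA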
Target sequence (Q9XUB2 whole entry, looked up): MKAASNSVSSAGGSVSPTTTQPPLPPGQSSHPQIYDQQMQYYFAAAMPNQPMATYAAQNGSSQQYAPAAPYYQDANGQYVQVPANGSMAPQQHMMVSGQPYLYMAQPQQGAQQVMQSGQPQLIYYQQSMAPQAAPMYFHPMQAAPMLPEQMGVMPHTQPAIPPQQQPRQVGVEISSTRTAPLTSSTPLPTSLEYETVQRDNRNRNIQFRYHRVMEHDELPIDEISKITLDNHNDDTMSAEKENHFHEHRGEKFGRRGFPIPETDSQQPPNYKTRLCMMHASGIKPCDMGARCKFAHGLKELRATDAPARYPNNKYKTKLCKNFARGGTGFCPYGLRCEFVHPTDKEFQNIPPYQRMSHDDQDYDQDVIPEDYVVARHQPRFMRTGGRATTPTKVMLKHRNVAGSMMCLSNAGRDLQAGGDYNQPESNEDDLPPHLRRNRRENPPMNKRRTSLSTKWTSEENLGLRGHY
BCLXL inh – inhibitors of human Bcl-xL | Q07817 | GST-Bcl-xL / FITC-Bim BH3 peptide fluorescence polarization | inhibition, % at 10.9 µM | actives 0.7% (n = 320,000) | AID 2129;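 active = inhibition above the mean of all tested compounds plus 3 SD, cutoff set per campaign, cut at about 30% in these data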;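 note: 0% = DMSO wells and 100% = unlabeled Bim-BH3 peptide competitor; inhibitors lower millipolarization by displacing the labeled peptide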
Target sequence (Q07817 whole entry, looked up): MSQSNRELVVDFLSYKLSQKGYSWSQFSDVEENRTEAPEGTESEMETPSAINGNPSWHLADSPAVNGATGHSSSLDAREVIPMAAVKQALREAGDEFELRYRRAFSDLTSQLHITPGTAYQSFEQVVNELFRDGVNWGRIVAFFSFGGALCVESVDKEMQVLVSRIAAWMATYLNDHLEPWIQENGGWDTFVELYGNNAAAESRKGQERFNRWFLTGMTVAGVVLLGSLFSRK
LANA-H2A inh – blocks KSHV LANA binding to histone H2A/H2B | actives 0.6% (n = 320,000) | cell-free LANA-H2A/H2B peptide, fluorescence polarization | Q9QR71 | inhibition, % (concentration not given with the values); in the data active = inhibition mostly above about 10%, no sharp cut-off; inactive = mostly below about 6.7%
CR mimetic SO – lowers age-related superoxide in aged yeast cells; S. cerevisiae aged cells, superoxide DHE fluorescence; hits give low values; superoxide response (% of plate mean), % at 10 µM; actives 0.18% (n = 330,000);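 active = superoxide response under a set limit, about three screen SD below normal, cut at about 65% in these data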;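 note: yeast aged for seven days with compound at 30 °C before DHE staining; 100% = average MFI of all compound-treated wells on the plate with controls excluded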
Bcl-xL conf – Bcl-xL (human) inhibition, MCL1 counter-screen confirmation | shares compounds with MCL1 BIM primary | AID 2166 | actives 54% (n = 1,700) | inhibition, % at 10.9 µM | GST-Bcl-xL / FITC-Bim BH3 peptide FP binding;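 active = inhibition above a cutoff equal to the mean inhibition of all tested compounds plus 3 SD, cut at about 30% in these data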;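 note: 0% = DMSO wells and 100% = unlabeled Bim BH3 control peptide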
MCL1 inh confirm – MCL1-BIM-BH3 interaction inhibition, confirmation; shares compounds with MCL1 BIM primary; GST-MCL1 / FITC-Bim-BH3 fluorescence polarization; inhibition, % at 10.9 µM; actives 61% (n = 1,700);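 active = inhibition above the average of all tested compounds plus 3 SD, cut at about 40% in these data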;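 note: 0% = DMSO wells and 100% = unlabeled Bim-BH3 control peptide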
* hit, by the source's call; ? = inconclusive; · = no result shown; + = active, no number.

SMILES	MCL1 BIM primary	GLD-1 TGE inh	MEX-5 binding	BCLXL inh	LANA-H2A inh	CR mimetic SO	Bcl-xL conf	MCL1 inh confirm
COC(=O)[C@]1(C)N[C@H](CN(C)C(=O)C2CCCCC2)[C@@H]2C(=O)N(Cc3ccccc3)C(=O)[C@@H]21	·	5.2	·	·	·	91.3	·	·
O=C(NCCc1ccc(C(F)(F)F)cc1)C1CC(=O)N(Cc2ccccc2)C1 (stereo unspecified)	-2.2	3.0	·	1.7	9.2	80.8	·	·
CCN1CCc2c(C#N)c(N3CCOCC3)nc(NCc3ccccc3)c2C1	·	·	-1.0	·	·	·	·	·
Nc1c(C(=O)CSc2nnc(Cc3ccccc3)o2)c(=O)[nH]c(=O)n1C1CC1	6.2	3.6	·	4.6	-0.2	80.5	·	·
O=C(Cc1ccc(S(=O)(=O)N2CCOCC2)s1)Nc1nc2c(s1)CCCC2	101.7*	65.8*	-2.3	80.0*	-1.1	100.7	31.5*	52.1*
CCN(CC)c1ccc(/C=C(\C#N)C(=O)NCc2ccco2)cc1	-30.5	-83.2	·	-18.8	0.4	112.0	·	·
COc1ccc(OCc2cc(C(=O)NCc3cccc(C)n3)no2)c(Cl)c1	-3.6	5.8	1.0	1.3	-0.4	104.8	·	·
NC1=NC(=O)/C(=C/c2ccc(-c3ccc(S(N)(=O)=O)cc3)o2)S1	50.0*	5.3	-40.1*	23.9	9.0	96.6	40.7*	39.1
COc1cc(/C=C/C(=O)OCC(=O)Nc2oc(C)c3c(C)n[nH]c(=O)c23)ccc1OC(F)F	-1.7	-3.2	-0.5	11.3	0.7	93.0	·	·
Cc1cc(C(=O)COC(=O)/C=C/c2ccc(F)cc2)c(C)n1C	-4.0	-1.2	·	2.4	0.6	96.0	·	·
O=C(O)c1[nH]c2ccccc2c1C(c1cc(Cl)cc([N+](=O)[O-])c1O)c1c(C(=O)O)[nH]c2ccccc12	50.6*	9.4	-61.3*	12.5	3.6	132.9	10.2	27.2
O=C(O)c1ccc2c(c1)S(=O)(=O)c1ccccc1C2=O	·	·	-1.9	·	-0.6	103.1	·	·
Cc1cc(C)c2c(CC(=O)NNC(=O)c3ccccc3)coc2c1	-11.8	5.1	-1.5	-0.5	5.6	129.8	·	·
CCN(CC)c1ncnc2c1cnn2Cc1ccc(C)cc1	45.2*	-6.2	-2.2	2.9	3.6	105.3	8.1	9.5
O=[N+]([O-])c1nn(-c2ccc3c(c2)OCCO3)n(O)c1=NCc1ccccc1Cl	54.2*	-2.2	-1.4	42.0*	-5.4	104.4	13.8	11.1
O=C(O)/C(=C\c1ccc(Cl)c([N+](=O)[O-])c1)c1ccc(S(=O)(=O)N2CCCC2)s1	43.2*	-1.1	·	11.1	5.3	94.7	19.1	49.4*
O=C(c1cccc(F)c1)N1CCCN(C(=O)c2cccc(F)c2)CC1	4.0	2.2	-1.7	4.8	2.7	102.7	·	·
Cc1c(-c2ccc(O)cc2)nc2nc(-c3ccccc3)c(-c3ccccc3)nn12	112.2*	22.0	7.1	118.2*	-14.9	120.1	43.9*	54.0*
CCC1=NNc2cccc3c(OC)ccc1c23	125.9*	10.9	-0.5	115.7*	7.0	55.5*	45.1*	37.5
O=C1NC(=O)C(c2ccccc2[N+](=O)[O-])=C1Nc1ccc(O)c(Cl)c1	50.2*	2.9	-12.0	29.4	1.8	82.0	24.0	26.7
CCCSCC(=O)Nc1ncc2c(n1)-c1ccccc1CC2	61.6*	20.9	-6.8	65.8*	6.9	99.0	70.8*	89.8*
O=C1C=C(O)c2c(O)cccc2C1=O	16.4	2.0	·	8.5	-5.8	129.0	·	·
CN=C1N(C)C[C@@H]2[C@@H]3C(=O)N(C)C(=O)[C@@H]3[C@](Cc3ccccc3)(C(=O)OC)N12	·	·	·	·	·	103.2	·	·
COc1ccc(C)cc1S(=O)(=O)NNc1nc(C)cc(C)n1	·	-0.2	·	·	-1.9	81.2	·	·
CN(c1ncc(C(F)(F)F)cc1Cl)N1C(=O)c2cccc(N)c2C1=O	62.0*	84.2*	-0.6	58.7*	1.6	103.6	47.4*	65.6*
SMILES	MCL1 BIM primary	GLD-1 TGE inh	MEX-5 binding	BCLXL inh	LANA-H2A inh	CR mimetic SO	Bcl-xL conf	MCL1 inh confirm
CC(=O)Nc1ccc(S(=O)(=O)Nc2nc3ccccc3nc2Sc2nncn2C)cc1	77.8*	37.1*	-17.8	78.1*	1.8	95.2	40.6*	47.3*
O=C(O)[C@@H]1CCCN1C(=O)COc1ccc2c3c(c(=O)oc2c1)CCC3	-2.7	5.3	-1.3	-1.4	0.2	99.2	·	·
NC1=NC(=O)/C(=C\c2ccco2)S1	83.8*	12.2	-17.5	55.1*	2.2	109.3	43.5*	63.8*
CNc1cccccc1=S	78.2*	28.4	-7.1	54.5*	6.2	111.7	28.4	26.8
O=C(NCCc1ccccc1)c1ccc(=O)oc1	-14.6	-5.9	2.0	-4.0	-0.4	110.1	·	·
N#C/C(=C\c1ccco1)c1nc2ccccc2s1	75.0*	55.4*	-9.8	79.1*	-1.7	100.6	14.9	15.6
CC(C(=O)O)N1C(=O)/C(=C/C=C/c2ccco2)SC1=S (stereo unspecified)	82.9*	-4.2	-86.7*	49.6*	4.2	103.5	58.2*	86.7*
Cn1c(N)c(C(=O)CSc2nc(C3CC3)n(-c3ccccc3)n2)c(=O)[nH]c1=O	69.3*	-4.3	·	10.1	1.3	98.6	-12.1	-14.3
COc1ccc(C(=O)C[n+]2cc(Br)cc3ccccc32)cc1[N+](=O)[O-]	74.8*	-86.0	-0.8	54.0*	-3.8	91.5	21.9	24.1
COC(=O)\C(C(C)=O)=C(/C=C/C=C/C=C/N(C)C)N(C)C	49.6*	19.2	·	28.2	·	91.7	15.2	-3.4
COc1ccc2nc(N3C(=O)C(O)=C(C(=O)c4ccco4)C3c3ccccc3OC)sc2c1 (stereo unspecified)	3.1	1.6	-3.4	2.5	-3.1	94.7	·	·
N#CC1(C#N)C(c2ccccc2)OC23CCCCC2C1(C#N)C(=N)O3 (stereo unspecified)	177.5*	102.0*	-48.6*	132.2*	8.2	140.1	17.4	15.8
Cc1ccc2[nH]c(=O)c3cc(C(=O)NCC4CCCO4)sc3c2c1 (stereo unspecified)	2.2	4.3	0.8	1.8	5.3	103.4	·	·
Cc1ccccc1N1C(=O)c2cccc3c(N(C)CCO)ccc(c23)C1=O	+	166.6*	?	181.1*	8.6	95.9	121.1*	157.1*
O=C(CSc1nnc2ccccn12)NNC(=O)c1ccccc1F	·	-0.2	·	·	-1.9	74.1	·	·
